Measured values: PubChem BioAssay (EPA / NIEHS)
Activity calls are given as the source filed them. How the source made its calls: active means hit-call score of the fitted dose curve at least 0.9, where 1 is the maximum; inactive means score below 0.9.

Tests used:
[1] = APR_HepG2_P-H2AX_72hr: Apredica 72-hour HepG2 Assay for H2AX Phosphorylation (AID 2282916); settings: imaging, actives raise or lower the signal;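 further: phospho-histone H2A.x immunostain intensity per cell marking DNA damage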
Summary of the method: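 HepG2; cpd 0.39–200 uM ×10 conc, duplicates; 0.5% DMSO; 72 hr. Fix 3.7% formaldehyde 30 min RT, 0.5% Triton X-100 10 min. Anti-phospho-H2A.x 1:200 + Hoechst 2 ug/mL, 60 min RT; ArrayScan imaging.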

[2] = APR_HepG2_MitoMembPot_72hr: Apredica 72-hour HepG2 Assay for Mitochondrial Membrane Potential (AID 2282917); settings: imaging, actives raise or lower the signal
Summary of the method: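 HepG2 cells exposed 72 h to compounds at 0.39–200 uM (0.5% v/v DMSO, duplicates); MitoTracker Red CMXRos 250 nM loaded 30 min before 3.7% formaldehyde fixation, imaged by HCS fluorescence. Bidirectional fit versus DMSO.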

[3] = APR_HepG2_MitoticArrest_72hr: Apredica 72-hour HepG2 Assay for Mitotic Arrest (AID 2282918); settings: high-content imaging, actives raise or lower the signal
Summary of the method: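 High-content imaging of fixed human HepG2 cells after 72 h compound exposure (0.39–200 uM, duplicates, 0.5% DMSO); mitotic arrest scored from phospho-histone H3 and nuclear Hoechst staining relative to DMSO.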

[4] = APR_HepG2_MicrotubuleCSK_72hr: Apredica 72-hour HepG2 Assay for Microtubule CSK Stabilty (AID 2282919); settings: HepG2 microtubule cytoskeleton, high-content imaging, actives raise or lower the signal
Summary of the method: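 HepG2 human liver cells were dosed for 72 h at ten concentrations from 0.39 to 200 uM in duplicate (0.5% v/v DMSO final). Fixed, permeabilized cells were immunostained for alpha-tubulin (Cy5) with a Hoechst counterstain and imaged at 20x.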

[5] = APR_HepG2_P-H2AX_24hr: Apredica 24-hour HepG2 Assay for H2AX Phosphorylation (AID 2282920); settings: high-content imaging, actives raise or lower the signal
Summary of the method: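 High-content imaging of phospho-histone H2A.x immunofluorescence, nuclei counterstained with Hoechst 33342, in fixed HepG2 cells. Compounds ran 0.39–200 uM in duplicate for 24 h, final DMSO 0.5%. Signal change fitted both directions against DMSO.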

[6] = APR_HepG2_StressKinase_72hr: Apredica 72-hour HepG2 Assay for Stress Kinase (AID 2282921); settings: HepG2 stress kinase (phospho-c-Jun) imaging, actives raise or lower the signal
Summary of the method: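 Dose 0.39–200 uM (10 pts, duplicate), 0.5% DMSO; 72 h; fix 3.7% formaldehyde 30 min RT; Triton permeabilize; anti-phospho-c-Jun/Cy3 + Hoechst 60 min RT; image 20x; fit gain/loss vs DMSO.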

[7] = APR_HepG2_StressKinase_24hr: Apredica 24-hour HepG2 Assay for Stress Kinase (AID 2282922); settings: HepG2 stress kinase (phospho-c-Jun) imaging, actives raise or lower the signal
Summary of the method: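 HepG2 cells exposed 24 hr to compound at 0.39–200 uM (10 concentrations, duplicate), 0.5% v/v DMSO final. Fixed in 3.7% formaldehyde, permeabilized with Triton X-100, immunolabeled for phospho-c-Jun with Hoechst 33342; HCS fluorescence imaging, bidirectional fit versus DMSO.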

[8] = APR_HepG2_p53Act_72hr: Apredica 72-hour HepG2 Assay for p53 Activation (AID 2282923); settings: high-content imaging, actives raise or lower the signal;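 further: average cellular p53 protein immunofluorescence intensity in HepG2 cells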
Summary of the method: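 10-pt conc. 0.39–200 uM, duplicate, 0.5% DMSO; 72 hr exposure; 3.7% formaldehyde fix, 0.5% Triton perm; sheep anti-p53/Cy5 + Hoechst; ArrayScan 20x, 6 images/well; gain/loss fit vs DMSO.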

[9] = APR_HepG2_MitoMass_72hr: Apredica 72-hour HepG2 Assay for Mitochondrial Mass (AID 2282924); settings: high-content imaging, actives raise or lower the signal;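 further: MitoTracker Red CMXRos stain intensity per cell imaged as mitochondrial mass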
Summary of the method: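 HepG2 cells were exposed for 72 hr to compounds at 0.39–200 uM (ten concentrations, duplicate, 0.5% v/v DMSO final). Live cells were stained with 250 nM MitoTracker Red CMXRos for 30 min, then fixed in 3.7% formaldehyde and imaged by HCS fluorescence.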

[10] = APR_HepG2_NuclearSize_72hr: Apredica 72-hour HepG2 Assay for Nuclear Size (AID 2282925); settings: high-content imaging, actives raise or lower the signal
Summary of the method: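 HepG2 cells were exposed to compounds at ten concentrations from 0.39 to 200 uM (duplicate, 0.5% DMSO final) for 72 hr. After fixation in 3.7% formaldehyde, nuclei were stained with Hoechst 33342 (2 ug/mL) and imaged at 20x.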

[11] = ATG_CRE_CIS: Attagene CIS-FACTORIAL HepG2 Assay for human cAMP Responsive Element (CRE) binding protein 3 (AID 2282926); settings: HepG2 CRE cis-reporter, Attagene multiplexed mRNA; actives raise or lower the signal
Summary of the method: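 Multiplexed transcription-unit reporters transfected into HepG2; 24 h dosing; RT-PCR/capillary electrophoresis fluorescence read-out; bidirectional fit vs DMSO.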

[12] = molecular target: CCAAT/enhancer-binding protein beta (Homo sapiens) (UniProt P17676); assay: ATG_C_EBP_CIS: Attagene CIS-FACTORIAL HepG2 Assay for human CCAAT/Enhancer Binding Protein (C/EBP) beta (AID 2282927); settings: HepG2 Attagene cis-factorial transcription factor reporter; actives raise or lower the signal
Summary of the method: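 Chemical-treated HepG2 cells (24 h) bearing cis-regulated reporter constructs were processed for total RNA, then reverse transcription, PCR amplification, fluorescent primer extension and fragment analysis; gain- and loss-of-signal were fitted against DMSO.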

[13] = ATG_CMV_CIS: Attagene CIS-FACTORIAL HepG2 Assay for human CMV (Internal Marker) (AID 2282928); settings: HepG2 CMV promoter reporter, transcription factor profiling; actives raise or lower the signal;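 further: endpoint acts as a background internal control marker rather than a target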
Summary of the method: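 Endogenous transcription factor activity read in HepG2 via transfected cis-promoter reporter units. After 24 h dosing, reporter mRNA measured by RT-PCR/capillary electrophoresis; gain or loss of signal fit relative to DMSO.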

[14] = ATG_DR4_LXR_CIS: Attagene CIS-FACTORIAL HepG2 Assay for human Liver X Receptor (LXR), DR4 submotif (AID 2282929); settings: HepG2 Attagene DR4 cis-reporter, mRNA transcription; actives raise or lower the signal
Summary of the method: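 Transiently transfected HepG2 liver cells; cis-regulated reporters; 24 h dosing. RT-PCR plus CE read-out of reporter mRNA. DMSO baseline, bidirectional curve fitting.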

[15] = molecular target: Aryl hydrocarbon receptor (Homo sapiens) (UniProt P35869); assay: ATG_Ahr_CIS: Attagene CIS-FACTORIAL HepG2 Assay for human Aryl Hydrocarbon Receptor (Ahr) (AID 2282930); settings: HepG2 AhR cis-factorial reporter transcription; actives raise or lower the signal
Summary of the method: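 Following 24 h of chemical dosing, transfected HepG2 liver cells with cis-driven reporter units were lysed for RNA; reporter mRNA was quantified via RT-PCR and capillary electrophoresis, and responses fitted bidirectionally from DMSO.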

[16] = ATG_AP_2_CIS: Attagene CIS-FACTORIAL HepG2 Assay for human Activator Protein 2 (AP-2) (AID 2282932); settings: HepG2 AP-2 cis-reporter, Attagene transcription factor profiling; actives raise or lower the signal
Summary of the method: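 Bidirectional curve fitting against DMSO was applied to reporter mRNA signals from HepG2 cells 24 h after dosing. Cis-promoter reporter units, transiently transfected, were read by RT-PCR plus capillary electrophoresis.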

[17] = ATG_BRE_CIS: Attagene CIS-FACTORIAL HepG2 Assay for human Bone Morphogenetic Protein (BMP) Response Element (BRE) (AID 2282933); settings: HepG2 BMP response element reporter, Attagene transcription factor profiling; actives raise or lower the signal
Summary of the method: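 After a 24 h chemical treatment, transiently transfected HepG2 cells were lysed for RNA; reporter transcripts were quantified by fluorescent RT-PCR and capillary electrophoresis, normalised to DMSO.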

[18] = molecular target: Retinoic acid receptor alpha (Homo sapiens) (UniProt P10276); assay: ATG_DR5_RAR_CIS: Attagene CIS-FACTORIAL HepG2 Assay for human Retinoic Acid Receptor Alpha (RARE), DR5 submotif (AID 2282934); settings: HepG2 Attagene cis-factorial RARE DR5 reporter, mRNA; actives raise or lower the signal;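 on AC50: reporter responds to endogenous RAR alpha beta and gamma in HepG2 not RARA alone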
Summary of the method: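 Transfected HepG2 reporter cells are exposed to chemicals for 24 h. Then RNA is extracted and the DR5 element reporter transcript is measured by RT-PCR and capillary electrophoresis, with bidirectional curve fitting relative to DMSO.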

[19] = molecular target: Transcription factor E2F1 (Homo sapiens) (UniProt Q01094); assay: ATG_E2F_CIS: Attagene CIS-FACTORIAL HepG2 Assay for human E2F Transcription Factor 1 (AID 2282935); settings: HepG2 Attagene cis-reporter, E2F reporter RNA transcripts; actives raise or lower the signal
Summary of the method: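 Multiplexed cis-reporter assay: HepG2, transient transfection, 24 h dosing, mRNA quantitation by labeled RT-PCR and CE.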

[20] = ATG_AP_1_CIS: Attagene CIS-FACTORIAL HepG2 Assay for human Activator Protein 1 (AP-1) (AID 2282931); settings: HepG2 Attagene cis-factorial AP-1 reporter mRNA; actives raise or lower the signal
Summary of the method: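 We transfected HepG2 cells transiently with a set of cis-regulated reporter transcription units, dosed them for 24 h, and quantified reporter mRNA via RT-PCR and capillary electrophoresis, scoring gain or loss of signal relative to DMSO.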

Measured: AC50

Sequence of Retinoic acid receptor alpha (Homo sapiens) (P10276 whole entry, looked up): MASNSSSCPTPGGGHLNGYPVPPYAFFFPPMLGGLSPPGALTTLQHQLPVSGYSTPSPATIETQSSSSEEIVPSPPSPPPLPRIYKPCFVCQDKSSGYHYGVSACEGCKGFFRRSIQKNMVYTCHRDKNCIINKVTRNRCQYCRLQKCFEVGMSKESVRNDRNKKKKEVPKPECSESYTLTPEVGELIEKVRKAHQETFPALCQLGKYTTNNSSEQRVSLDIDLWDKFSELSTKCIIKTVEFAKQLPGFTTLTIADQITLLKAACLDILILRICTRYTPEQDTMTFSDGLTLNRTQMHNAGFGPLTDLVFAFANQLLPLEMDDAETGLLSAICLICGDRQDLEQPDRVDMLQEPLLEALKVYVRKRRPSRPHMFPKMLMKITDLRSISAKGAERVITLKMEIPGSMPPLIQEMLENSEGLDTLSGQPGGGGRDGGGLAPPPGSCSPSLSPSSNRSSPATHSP
Sequence of Transcription factor E2F1 (Homo sapiens) (Q01094 whole entry, looked up): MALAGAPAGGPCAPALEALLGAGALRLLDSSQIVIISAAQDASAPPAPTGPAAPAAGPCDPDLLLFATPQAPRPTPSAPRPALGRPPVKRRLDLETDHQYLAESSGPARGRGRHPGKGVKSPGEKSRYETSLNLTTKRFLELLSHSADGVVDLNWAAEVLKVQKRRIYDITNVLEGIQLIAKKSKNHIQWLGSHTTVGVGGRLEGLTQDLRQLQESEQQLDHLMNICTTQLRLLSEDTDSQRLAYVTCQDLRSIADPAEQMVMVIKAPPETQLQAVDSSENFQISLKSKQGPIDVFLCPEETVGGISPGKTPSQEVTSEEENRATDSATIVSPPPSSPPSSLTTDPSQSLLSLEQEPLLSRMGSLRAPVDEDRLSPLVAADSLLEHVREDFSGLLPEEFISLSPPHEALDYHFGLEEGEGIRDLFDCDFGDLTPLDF
Sequence of CCAAT/enhancer-binding protein beta (Homo sapiens) (P17676 whole entry, looked up, the tested form may be a part): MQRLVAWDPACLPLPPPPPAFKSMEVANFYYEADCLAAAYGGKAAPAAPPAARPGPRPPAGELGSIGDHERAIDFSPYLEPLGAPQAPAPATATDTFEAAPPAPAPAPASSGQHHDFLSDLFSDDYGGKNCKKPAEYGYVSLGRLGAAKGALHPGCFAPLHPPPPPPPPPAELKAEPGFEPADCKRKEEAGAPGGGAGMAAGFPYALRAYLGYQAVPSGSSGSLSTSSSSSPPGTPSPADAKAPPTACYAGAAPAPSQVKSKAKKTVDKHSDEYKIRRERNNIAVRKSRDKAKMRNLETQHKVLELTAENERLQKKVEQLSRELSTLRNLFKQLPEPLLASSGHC
Sequence of Aryl hydrocarbon receptor (Homo sapiens) (P35869 whole entry, looked up): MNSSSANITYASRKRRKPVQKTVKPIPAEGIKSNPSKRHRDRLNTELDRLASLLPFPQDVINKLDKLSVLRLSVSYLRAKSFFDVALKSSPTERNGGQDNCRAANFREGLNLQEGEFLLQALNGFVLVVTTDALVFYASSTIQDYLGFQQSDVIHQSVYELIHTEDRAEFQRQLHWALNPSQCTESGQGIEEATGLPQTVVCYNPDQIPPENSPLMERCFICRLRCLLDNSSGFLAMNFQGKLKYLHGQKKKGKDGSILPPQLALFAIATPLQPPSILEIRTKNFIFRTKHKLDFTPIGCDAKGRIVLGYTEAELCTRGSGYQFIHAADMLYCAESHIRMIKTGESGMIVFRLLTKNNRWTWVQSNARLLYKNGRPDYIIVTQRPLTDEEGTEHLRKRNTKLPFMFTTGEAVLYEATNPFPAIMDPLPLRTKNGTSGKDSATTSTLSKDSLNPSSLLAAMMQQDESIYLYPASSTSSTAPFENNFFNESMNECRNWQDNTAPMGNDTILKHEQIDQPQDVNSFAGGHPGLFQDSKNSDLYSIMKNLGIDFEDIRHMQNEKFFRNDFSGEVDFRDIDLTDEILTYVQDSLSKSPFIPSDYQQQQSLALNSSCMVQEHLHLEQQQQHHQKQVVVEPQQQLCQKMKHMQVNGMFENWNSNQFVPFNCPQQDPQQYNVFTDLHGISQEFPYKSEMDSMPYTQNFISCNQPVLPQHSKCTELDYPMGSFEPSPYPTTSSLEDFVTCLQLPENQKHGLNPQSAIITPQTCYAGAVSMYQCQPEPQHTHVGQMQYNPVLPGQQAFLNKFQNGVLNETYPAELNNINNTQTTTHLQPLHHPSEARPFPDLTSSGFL

CCCCCCCCOC(=O)c1ccccc1C(=O)OCCCCCCCC
inactive: [1] | [2] | [3] | [4] | [5] | [6] | [7] | [8] | [9] | [10] | [11] | [12] | [13] | [14] | [15] | [16] | [17] | [18] | [19]

CCNc1nc(NC(C)C)nc(SC)n1
inactive: [1] | [3] | [4] | [5] | [6] | [7] | [9] | [10] | [11] | [12] | [13] | [14] | [15] | [16] | [17] | [19]
active: [2] 59.6 µM

Cc1ccccc1O
inactive: [1] | [2] | [3] | [4] | [5] | [6] | [7] | [8] | [9] | [10] | [11] | [12] | [13] | [14] | [15] | [16] | [17] | [18] | [19]

CCC(C)(CC)c1cc(NC(=O)c2c(OC)cccc2OC)on1
active: [11] 1.16 µM | [12] 1.48 µM | [14] 32 µM | [15] 20.5 µM | [17] 9.92 µM | [18] 12.7 µM
inactive: [1] | [2] | [3] | [4] | [5] | [6] | [7] | [9] | [10] | [13] | [20] | [16] | [19]
